Screening data deposited in PubChem BioAssay by National Center for Advancing Translational Sciences (NCATS).
Shiga inhibitor = inhibitors of Shiga toxin in Vero cells. Vero cells, Shiga toxin protein synthesis inhibition reporter. inhibition, % at 38.7 µM. hit rate 9.2% among 290,000. AID 2315; in the data active means inhibition mostly above about 28%, no sharp cut-off; inactive means mostly below about 43%; further: 0% is about no effect
MARV entry inh = Marburg virus entry inhibition; AID 540276; hit rate 1.8% among 300,000; Marburg virus pseudotyped entry inhibition, cell reporter; Potency, µM (top dose mostly 37.8 µM), for the others: top-dose activity change, negative = inhibition, hits mostly inhibitors; calls by dose curve; tested in HEK293 cells; further: potency means the concentration at half of the fitted maximal effect; on the % scale 0 is the no-effect control and ±100 the full control effect
Pf growth 48h = P. falciparum growth inhibition at 48 hours (one generation). hit rate 5.9% among 310,000. P. falciparum luciferase growth in erythrocytes, 48 h. AID 504832. Potency, µM (top dose mostly 28.7 µM), for inactives: at the highest dose activity change, negative = inhibition, actives largely listed as inhibitors; further: potency means the concentration at half of the fitted maximal effect; on the % scale 0 is the no-effect control and ±100 the full control effect
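Compounds are pin-transferred into medium, infected erythrocytes (2% hematocrit, 0.1% parasitemia final) are added, and plates sit one parasite generation at 37 C in 5% CO2. Detection reagent is then added and luminescence measured.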
LASV entry inh = Lassa virus entry inhibition. Lassa virus pseudotype entry inhibition, cell reporter. Potency, µM (doses to about 37.9 µM), inactives show top-dose activity change, negative = inhibition, usual class: inhibitors. hit rate 1.2% among 300,000. AID 540256; calls by dose curve; tested in HEK293 cells; further: potency means the concentration at half of the fitted maximal effect; on the % scale 0 is the no-effect control and ±100 the full control effect; nearly all actives have a fitted effect of over 50% in size
CHX counter = counter-screen hit for Shiga toxin inhibitors, cycloheximide; cell reporter, cycloheximide protein synthesis inhibition counterscreen; max response, %; hit rate 12% among 300,000; in the data active means max response mostly above about 13%, no sharp cut-off; inactive means mostly below about 14%; further: read at 38.3 µM for the half of the compounds with a filed dose; 0% is about no effect
Pf growth 96h = P. falciparum growth inhibition at 96 hours; hit rate 6.9% among 320,000; Potency, µM (highest dose often 28.7 µM), for inactives: at the highest dose activity change, negative = inhibition, actives largely listed as inhibitors; P. falciparum luciferase reporter growth, 96 h; AID 504834; further: potency means the concentration at half of the fitted maximal effect; on the % scale 0 is the no-effect control and ±100 the full control effect
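Luminescence readout: decreased luciferase signal marks inhibited growth of reporter-expressing P. falciparum in infected red cells (2% hematocrit, 0.05% parasitemia final), exposed to compound two generations (96 h, 37 C, 5% CO2).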
The depositor's hits bear a star; i = inactive; ? = inconclusive; · = no result given; [ ] = dose if it differs, or a comment. An excerpt weighted towards active compounds, which were near 19% of everything screened. Unless noted, the call rests on the fitted dose curve; in most records, active means well fitted inhibition curve with a large enough effect; inconclusive means small, poorly fitted or top-dose-only effect, or another doubt; inactive means no such curve, though single readings can be large or run the other way.

SMILES	Shiga inhibitor	MARV entry inh	Pf growth 48h	LASV entry inh	CHX counter	Pf growth 96h
O=C1CSC(=S)N1/N=C/c1ccc(O)c(O)c1O	15	·	?	·	2	?
COc1ccc(NC(=O)CN(C)S(=O)(=O)c2ccc3c(c2)c(=O)n(C)c(=O)n3C)cc1	26	9%[46.1 µM]	0%	-1%[46.1 µM]	-4	13µM*
CCN(CC)S(=O)(=O)c1ccc(Cl)c(C(=O)NCC2CCCO2)c1 (stereo not given)	30	11%	-5%	?	-6	10µM*
O=C(CCN1C(=O)/C(=C\c2cccs2)SC1=S)Nc1ccccn1	-19	-42%[46.1 µM]	?	-22%	6	-24%
COc1cccc(-c2nn(C)c3sc(C(=O)NCc4ccc(OC)cc4OC)cc23)c1	·	-2%[46.1 µM]	·	?	·	·
C/C(CC(=O)Nc1ccc2c(c1)OCCO2)=N\NC(=O)c1ccccc1F	79*	?	21%	1%	30*	29%
O=C(CSc1nnc(-c2ccc(O)cc2)o1)Nc1ccc2c(c1)OCCO2	39*	-45%	229%	?	25*	i
CCN(CC)c1ccc(/C=N/N2C(=O)c3ccccc3C2=O)cc1	24	2%	2%	0%	7	-2%
COc1cccc2sc(N3CCN(C(=O)c4ccco4)CC3)nc12	·	-8%	9.3µM*	5%	·	?
O=C1CC(N2CCN(c3ccc(F)cc3)CC2)C(=O)N1c1ccc(F)cc1 (stereo not given)	10	·	-6%	·	1	?
Cc1ccc(-c2ccc(CCC(=O)O)n2CC2CCCO2)cc1 (stereo not given)	-22	-2%	-14%	0%	14*	?
COc1ccc(S(=O)(=O)N2Cc3ccccc3CC2C(=O)Nc2ccc3c(c2)OCO3)cc1 (stereo not given)	79	1%[46.1 µM]	?	14%	47*	?
COc1ccc(CC(=O)Oc2ccccc2Cl)cc1S(=O)(=O)N1CCOCC1	·	11%[46.1 µM]	2%	16%	·	0%
CC1CN(C(=O)CCC(=O)NCc2ccccc2Cl)c2ccccc2S1 (stereo not given)	12	·	-9%	·	-2	8.3µM*
O=C(CC1NCCNC1=O)Nc1ccccc1 (stereo not given)	-7	1%[46.1 µM]	8%	·	-1	446%
O=C(O)c1ccc(Cl)nc1	-18	30%	1%	0%	1	28%
N=C1c2ccccc2CN1NC(=O)CC12CC3CC(CC(C3)C1)C2	-1	?	?	-9%	-3	1.9µM*
Cc1ccoc1C(=O)Nc1ccc2ccccc2c1	63	?	159%	10µM*	41*	-13%
COc1ccc(Nc2nc(-c3cc4cccc(OC)c4oc3=O)cs2)cc1	30	11%	-23%	?	21*	-14%
OC(CN1CCC(Cc2ccc(F)cc2)CC1)c1ccc(Cl)cc1 (stereo not given)	·	7.1µM*	1.5µM*	?	·	2.1µM*
CCCc1cc(C(=O)Nc2ccc(CC)cc2)no1	73*	?	186%	?	54*	?
O=c1[nH]c2cc(F)ccc2c2ccc(F)cc12	·	17%	·	1%	·	·
CCC1CN2CCc3cc(OC)c(OC)cc3C2CC1CC1NCCc2c1[nH]c1ccc(O)cc21 (stereo not given)	·	0.22µM*	·	0.5µM*	·	·
O=C(c1ccco1)N1CCN(c2ncnc3scc(-c4ccccc4)c23)CC1	-11	-11%[46.1 µM]	·	-20%	4	0%
O=C(CN1C(=O)C2C3C=CC(C3)C2C1=O)NCc1ccccc1 (stereo not given)	-23	2%	2%	7%	-4	57%
CC(=O)CC(C)(C)n1c[n+](C)nn1	-20	2%	65%	0%	-2	·
O=C(Cn1nnc(-c2cccs2)n1)Nc1ccccc1C(F)(F)F	-9	·	-1%	·	3	0.29µM*
O=C(NCC(=O)N1CCc2ccccc2C1)c1ccccc1Cl	71*	?	15%[0.00184 µM]	?	22*	76%
